From PubChem BioAssay (NCATS) come the findings set out here.

Values joined by “and” are separate entries in the source; they are usually repeats but may differ in a detail not shown here. Identical values can stand only once. Inconclusive results are not listed. Where a structure was tested more than once in an assay, its records may differ in their call. Active and inactive are the calls of the source. Unless noted, calls follow the shape of the dose curve; as a rule, active = well fitted curve in the direction sought with a large enough effect; inconclusive = small, poorly fitted or top-dose-only effect, or another doubt; inactive = no such curve, though single readings can be large; an effect the other way counts as inactive or inconclusive.
% is scaled to controls: 0 for no effect and ±100 for the full control effect; potency is read from the fitted curve at half-maximal effect.

In one assay the target is Cytochrome P450 2D6 (Homo sapiens) (UniProt P10635). Kind of assay: Cytochrome P450 family 2 subfamily D member 6 (CYP2D6) small molecule antagonists: luciferase biochemical (cell-free) qHTS assay (AID 1645840; active = well fitted curve in the direction sought with a large enough effect in the repeat runs; an effect the other way counts as inactive or inconclusive; also: nearly all actives have a fitted effect of over 55% in size). Conditions: P450-Glo CYP2D6 enzyme, luciferin luminescence, 1 h; series mostly up to 57.4 µM; activity change, negative = inhibition: at the top concentration. The method, boiled down: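 P450-Glo luminescent screen: recombinant CYP2D6 enzyme–proluciferin substrate mix preincubated with compound 10 min at room temperature, then NADPH regeneration added for 1 h at room temperature. Detection reagent added for 20 min; luciferin light read as relative luminescence units.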
Cytochrome P450 2D6 (Homo sapiens), sequence (P10635 whole entry, looked up): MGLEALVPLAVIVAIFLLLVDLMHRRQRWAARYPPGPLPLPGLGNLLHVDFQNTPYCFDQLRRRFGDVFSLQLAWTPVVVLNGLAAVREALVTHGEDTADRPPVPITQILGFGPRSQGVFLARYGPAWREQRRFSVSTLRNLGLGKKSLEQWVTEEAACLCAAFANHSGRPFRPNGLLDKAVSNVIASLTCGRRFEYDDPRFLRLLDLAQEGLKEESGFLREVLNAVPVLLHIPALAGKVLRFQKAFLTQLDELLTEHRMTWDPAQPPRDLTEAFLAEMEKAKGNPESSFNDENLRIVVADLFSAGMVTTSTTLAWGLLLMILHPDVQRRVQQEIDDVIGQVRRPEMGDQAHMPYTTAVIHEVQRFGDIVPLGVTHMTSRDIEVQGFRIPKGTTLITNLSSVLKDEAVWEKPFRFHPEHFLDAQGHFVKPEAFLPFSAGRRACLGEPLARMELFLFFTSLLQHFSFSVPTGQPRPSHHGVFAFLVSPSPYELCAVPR
A general note: qHTS replaces the single test concentration by a dilution series.
Consider `CCCCn1c(-c2ccccc2)nc(-c2ccccc2)c1CN(Cc1ccc2c(c1)OCO2)Cc1ccc2c(c1)OCO2`, for which the Potency was 0.849 µM (active).
Still for that read-out and setting: the result for `CCOC(=O)c1cccc(CNc2ccc(N(C)C(=O)Nc3ccccc3)cc2)c1` reads 5.35 µM (active).
Still for that read-out and setting: the figure for `CC(C)N(CCCNC(=O)Nc1ccc(C(C)(C)C)cc1)C[C@H]1O[C@@H](n2cc(Br)c3c(N)ncnc32)[C@H](O)[C@@H]1O` is 15.1 µM (active); for `O=[N+]([O-])c1ccc(-[n+]2nc(-c3ccccc3)nn2-c2ccc(I)cc2)cc1` it is 5.35 µM (active); for `CN1CCN(C(=O)c2ccc(Nc3nccc(-c4cccs4)n3)cc2Cl)CC1` it is 21.3 µM (active).
Same read-out and setting: the result for `Cn1cc(-c2cnc3ccc4ccc(CS(=O)(=O)NCc5ccccn5)cc4c(=O)c3c2)cn1` reads 12 µM (active); that for `CC(C)(C)c1ccc(CNC(=S)NCc2ccc(NS(C)(=O)=O)c(F)c2)cc1`, 3.38 µM (active); that for `CNCc1ccc(C)c(NC(=O)c2ccc(Nc3nc(-c4ccccc4)c4ccccc4n3)cc2)c1`, 12 µM (active).
`CC1CCC(n2c3cnccc3c3cnc(Nc4ccc5c(n4)CCN(C(=O)CO)C5)nc32)CC1` (centres undefined): the “activity change, negative = inhibition” value is -16.5% (inactive).
As to `C=CC(=O)Nc1cc(Nc2nccc(-c3cn(C)c4ccccc34)n2)c(OC)cc1N(C)CCN(C)C`, the Potency is 23.9 µM (active).
Same read-out and setting: the figure for `COc1cc2ncnc(Nc3ccc(Oc4ccccc4)cc3)c2cc1OC` is 19 µM (active).

The next assay deals with Cytochrome P450 2C9 (Homo sapiens) (UniProt P11712). As to the kind of experiment: Cytochrome P450 family 2 subfamily C member 9 (CYP2C9) small molecule antagonists: luciferase biochemical (cell-free) qHTS assay (AID 1645842; active = well fitted curve in the direction sought with a large enough effect in the repeat runs; an effect the other way counts as inactive or inconclusive; also: nearly all actives have a fitted effect of over 55% in size). Conditions: P450-Glo CYP2C9 enzyme assay, luciferin luminescence; series mostly up to 57.4 µM; activity change, negative = inhibition: at the top concentration. The method, boiled down: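 Luminescence, after 20 min with luciferin detection reagent, reflected CYP2C9 turnover during a 1 h NADPH-driven reaction at 37C. Enzyme-substrate mix contained 0.4% bovine serum albumin and was preincubated with compound 10 min at room temperature.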
Cytochrome P450 2C9 (Homo sapiens), sequence (P11712 whole entry, looked up): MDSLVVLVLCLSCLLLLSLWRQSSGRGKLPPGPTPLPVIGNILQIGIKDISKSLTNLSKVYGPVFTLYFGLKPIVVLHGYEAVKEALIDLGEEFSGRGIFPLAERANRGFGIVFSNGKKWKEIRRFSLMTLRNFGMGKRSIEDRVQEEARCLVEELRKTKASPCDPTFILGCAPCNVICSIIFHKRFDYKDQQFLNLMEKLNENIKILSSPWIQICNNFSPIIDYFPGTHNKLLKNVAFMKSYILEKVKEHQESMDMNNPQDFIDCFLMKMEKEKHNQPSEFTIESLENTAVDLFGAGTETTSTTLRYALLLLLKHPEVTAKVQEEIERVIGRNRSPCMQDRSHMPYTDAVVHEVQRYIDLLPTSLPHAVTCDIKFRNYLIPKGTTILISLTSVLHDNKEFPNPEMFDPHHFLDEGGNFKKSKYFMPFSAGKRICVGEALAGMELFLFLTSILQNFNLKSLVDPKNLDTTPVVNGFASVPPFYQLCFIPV
With `Cc1cc2nc(NCCCO)n(CC(=O)c3cc(C(C)(C)C)c(O)c(C(C)(C)C)c3)c2cc1C`, the Potency is 13.5 µM (active).
`CC[C@H](CO)Nc1nc(Nc2cccc(-c3ccccn3)c2)c2ncn(C(C)C)c2n1`: the Potency is 0.379 µM (active).
The same measure, in the same setting: the result for `Cc1ccccc1C(=O)Nc1ccc(C(=O)N2CCC[C@@H](O)c3cc(Cl)ccc32)c(C)c1` reads 12 µM (active); that for `CCCCn1c(-c2ccccc2)nc(-c2ccccc2)c1CN(Cc1ccc2c(c1)OCO2)Cc1ccc2c(c1)OCO2`, 2.68 µM (active).
On the same count and under the same terms, the figure for `CCOC(=O)c1cccc(CNc2ccc(N(C)C(=O)Nc3ccccc3)cc2)c1` is 0.601 µM (active).
In the case of `CC1CCN(C(c2ccc(F)cc2)c2ccc(C(C)C(=O)O)cc2-c2ccc(C(F)(F)F)cc2)CC1` (centres undefined), the Potency is 9.52 µM (active).
With `COc1ccc(CNC(=O)Nc2ncc([N+](=O)[O-])s2)cc1`, the Potency is 7.56 µM (active).
As to `COc1cc(N2CCOCC2)ccc1Nc1ncc(F)c(Nc2ccccc2NS(C)(=O)=O)n1`, the Potency is 2.13 µM (active).
For `O=[N+]([O-])c1ccc(-[n+]2nc(-c3ccccc3)nn2-c2ccc(I)cc2)cc1`, the Potency was 19 µM (active).
On the same count and under the same terms, the result for `CN1CCN(C(=O)c2ccc(Nc3nccc(-c4cccs4)n3)cc2Cl)CC1` reads 0.674 µM (active).
On to `Cn1cc(-c2cnc3ccc4ccc(CS(=O)(=O)NCc5ccccn5)cc4c(=O)c3c2)cn1`, for which the “activity change, negative = inhibition” value is 5.72% (inactive).
With `CCS(=O)(=O)N(Cc1cccnc1)c1cccc(-c2ccc(C#N)cc2)c1`, the Potency is 9.52 µM (active).
Still for that read-out and setting: the result for `CC(C)(C)c1ccc(CNC(=S)NCc2ccc(NS(C)(=O)=O)c(F)c2)cc1` reads 0.151 µM (active).
On to `CNCc1ccc(C)c(NC(=O)c2ccc(Nc3nc(-c4ccccc4)c4ccccc4n3)cc2)c1`, for which the “activity change, negative = inhibition” value was 6.93% (inactive).
Consider `COc1cc2ncnc(Nc3ccc(Oc4ccccc4)cc3)c2cc1OC`, for which the Potency was 16.9 µM (active).

Test system in the next assay: not listed separately
Kind of assay: Primary qHTS for inhibitors of nuclear receptor binding SET domain protein 2 (NSD2) in an isogenic RCH-ACV NSD2 p.E1099K mutant (9B) (AID 1645876). Also: nearly all actives have a fitted effect of over 70% in size. Conditions: RCH-ACV (leukaemia line) NSD2 E1099K (9B) viability, CellTiter-Glo, 72 h; series mostly up to 44.9 µM; activity change, negative = viability loss: at the top concentration.
Take `O=c1c(-n2ccnn2)c[nH]n1-c1cc(N2CCOCC2)ncn1`: the Potency is 20.9 µM (active).
Same read-out and setting: the result for `C=C1C(=O)O[C@@H]2CC(C)=C([C@@H](C)CCCO)[C@@H](OC(=O)C(C)C)[C@H]12` reads 14.2 µM (active); that for `Oc1ccc(Nc2nc(-c3ccc(Cl)cc3)cs2)cc1`, 6.61 µM (active).
The same measure, in the same setting: the result for `Nc1ncnc2c1ncn2[C@@H]1O[C@H](CO)C[C@H]1O` reads 10.3 µM (active) and inactive; that for `OCC(Cc1ccccc1)Nc1nc(Oc2ccc3c(c2)CCC3)nc2c1ncn2Cc1ccc(-c2ccccc2)cc1` (centres undefined), 16.3 µM (active).
On the same count and under the same terms, the result for `Cc1cc2nc(NCCCO)n(CC(=O)c3cc(C(C)(C)C)c(O)c(C(C)(C)C)c3)c2cc1C` reads 8.17 µM (active); that for `CC1(C)CC23[C@@H]4CC(=O)[C@@H]2COC(=O)[C@@H]3CC[C@H]41`, 12.9 µM (active).
For the compound `CCOC(=O)c1cccc(CNc2ccc(N(C)C(=O)Nc3ccccc3)cc2)c1`, the Potency is 14.5 µM (active).
Consider `CC1CCN(C(c2ccc(F)cc2)c2ccc(C(C)C(=O)O)cc2-c2ccc(C(F)(F)F)cc2)CC1` (centres undefined), for which the Potency is 14.5 µM (active).
On to `O=C(NC(NC(=S)Nc1ccc(F)c([N+](=O)[O-])c1)C(Cl)(Cl)Cl)C(c1ccccc1)c1ccccc1` (centres undefined), for which the Potency is 5.41 µM (active) and 16.4 µM (active).
Same read-out and setting: the figure for `COc1ccc(CNC(=O)Nc2ncc([N+](=O)[O-])s2)cc1` is 18.6 µM (active).
Turning to `OCC(CO)(CO)NCC(O)Cn1c2ccc(Cl)cc2c2cc(Cl)ccc21` (centres undefined), the Potency was 20.5 µM (active).
Still for that read-out and setting: the figure for `COc1cc(N2CCOCC2)ccc1Nc1ncc(F)c(Nc2ccccc2NS(C)(=O)=O)n1` is 8.17 µM (active).
For the compound `CC(=O)C1=C(O)C2c3c[nH]c4cccc(c34)CC2C(C)(C)N(C)C1=O` (centres undefined), the Potency was 18.3 µM (active).
On the same count and under the same terms, the figure for `CC(C)N(CCCNC(=O)Nc1ccc(C(C)(C)C)cc1)C[C@H]1O[C@@H](n2cc(Br)c3c(N)ncnc32)[C@H](O)[C@@H]1O` is 12.9 µM (active) and 16.6 µM (active); for `O=C(c1ccc(F)c(F)c1Nc1ccc(I)cc1F)N1CC(O)(C2CCCCN2)C1` (centres undefined) it is 20.5 µM (active).
Regarding `O=[N+]([O-])c1ccc(-[n+]2nc(-c3ccccc3)nn2-c2ccc(I)cc2)cc1`, the “activity change, negative = viability loss” value is -13.7% (inactive).
On to `CC(=O)N[C@@H](CC(=O)O)C(=O)N[C@@H](CCC(=O)O)C(=O)N[C@H](C(=O)N[C@@H](CC(=O)O)C(=O)Nc1ccc2c(C)cc(=O)oc2c1)C(C)C`, for which the Potency was 5.78 µM (active).
The same measure, in the same setting: the result for `CC1CCCC(SCC(O)C(=O)O)CC(=O)c2c(O)cc(O)cc2CC(=O)O1` (centres undefined) reads 6.32 µM (active).
The same measure, in the same setting: the figure for `COc1ccccc1NC(=O)Nc1ccc2ccccc2c1` is 25.8 µM (active); for `CN1CCN(C(=O)c2ccc(Nc3nccc(-c4cccs4)n3)cc2Cl)CC1` it is 7.28 µM (active); for `Cn1cc(-c2cnc3ccc4ccc(CS(=O)(=O)NCc5ccccn5)cc4c(=O)c3c2)cn1` it is 20.9 µM (active).
Same read-out and setting: the result for `C=C1[C@@H](C2=CC(=O)OC2)CC[C@@]2(O)[C@@H]1CC1[C@H]2CC[C@@H]2C[C@@H](O[C@H]3O[C@@H](C)[C@@H](O[C@@H]4O[C@H](CO[C@@H]5O[C@H](CO)[C@@H](O)[C@H](O)[C@H]5O)[C@@H](O)[C@H](O)[C@H]4O)[C@H](OC)[C@H]3O)CC[C@]12C` (some centres undefined) reads 1.94 µM (active); that for `CCN(CCCOc1ccc2c(Nc3cc(CC(=O)Nc4cccc(F)c4)[nH]n3)ncnc2c1)CCOP(=O)(O)O`, 5.9 µM (active).
`CCS(=O)(=O)N(Cc1cccnc1)c1cccc(-c2ccc(C#N)cc2)c1`: the Potency is 16.3 µM (active).
Same read-out and setting: the entry for `O=C(NNc1ccccc1)c1ccncc1` is “inactive”.
In the case of `C=C1[C@@H](C)[C@H]2[C@H](Cc3c[nH]c4ccccc34)NC(=O)[C@]23C(=O)/C=C/C(=O)[C@H](O)/C(C)=C\[C@@H](C)C/C=C/[C@H]3[C@@H]1O`, the Potency is 3.99 µM (active).
The same measure, in the same setting: the result for `CC(C)(C)c1ccc(CNC(=S)NCc2ccc(NS(C)(=O)=O)c(F)c2)cc1` reads 20.5 µM (active).
On the same count and under the same terms, the result for `CNCc1ccc(C)c(NC(=O)c2ccc(Nc3nc(-c4ccccc4)c4ccccc4n3)cc2)c1` reads 7.42 µM (active).
Regarding `CC1CCC(n2c3cnccc3c3cnc(Nc4ccc5c(n4)CCN(C(=O)CO)C5)nc32)CC1` (centres undefined), the Potency is 2.59 µM (active) and the activity change, negative = viability loss was -24.3% [at 9.23 µM] (inactive).
Take `C=CC(=O)Nc1cc(Nc2nccc(-c3cn(C)c4ccccc34)n2)c(OC)cc1N(C)CCN(C)C`: the Potency is 3.32 µM (active).
The same measure, in the same setting: the figure for `COc1cc2ncnc(Nc3ccc(Oc4ccccc4)cc3)c2cc1OC` is 4.59 µM (active).
